Data: paper PMC5700166
Numbering of substitutions follows the chain as printed.

How the values were obtained:
Assay in all cases: protein-binding microarray (PBM); PBM: ~300 nM protein, 6 mM HEPES pH 7.8, 80 mM KCl, 0.5 mM EDTA, 0.5 mM EGTA, 6% glycerol, 35 ng/ul poly-dIdC, 1% milk, 1 h, room temperature; Ap Aiptasia and Nv Nematostella (sea anemones) / Co Capsaspora / Aq Amphimedon (sponge) / Dm Drosophila / Hu human; RHD is the Rel homology domain; high values mean tight binding
Conditions in all cases: dsDNA, one strand shown
GST-Ap-NF-kB RHD = biological target: T1, GST-Ap-NF-kB RHD (Exaiptasia pallida (Aiptasia), UniProt A0A913YAJ5 2-422)
T1 sequence: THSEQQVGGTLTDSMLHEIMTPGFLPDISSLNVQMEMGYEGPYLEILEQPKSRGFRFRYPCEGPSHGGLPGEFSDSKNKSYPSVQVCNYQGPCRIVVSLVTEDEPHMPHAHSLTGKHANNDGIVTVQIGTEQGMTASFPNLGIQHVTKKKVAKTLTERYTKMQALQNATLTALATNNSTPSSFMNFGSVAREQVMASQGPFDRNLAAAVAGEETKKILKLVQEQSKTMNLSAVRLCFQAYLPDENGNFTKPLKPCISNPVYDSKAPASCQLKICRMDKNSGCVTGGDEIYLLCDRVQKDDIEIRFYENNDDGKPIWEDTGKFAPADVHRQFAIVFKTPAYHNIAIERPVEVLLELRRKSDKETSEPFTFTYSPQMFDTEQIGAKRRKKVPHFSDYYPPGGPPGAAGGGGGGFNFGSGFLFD

GST-Co-NF-kB = biological target: T2, GST-Co-NF-kB (Capsaspora owczarzaki, UniProt F1ARL5 200-546)
T2 sequence: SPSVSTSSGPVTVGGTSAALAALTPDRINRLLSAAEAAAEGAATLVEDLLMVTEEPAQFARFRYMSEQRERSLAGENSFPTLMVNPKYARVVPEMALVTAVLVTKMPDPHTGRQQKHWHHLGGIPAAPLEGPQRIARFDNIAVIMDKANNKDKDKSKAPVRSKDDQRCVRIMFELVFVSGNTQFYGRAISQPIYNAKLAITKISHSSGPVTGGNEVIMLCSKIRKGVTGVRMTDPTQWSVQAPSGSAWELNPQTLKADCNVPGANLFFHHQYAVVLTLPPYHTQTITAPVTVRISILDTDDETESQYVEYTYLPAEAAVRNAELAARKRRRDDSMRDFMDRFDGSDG

GST-Dm-Relish = biological target: T3, GST-Dm-Relish (Drosophila melanogaster, UniProt Q94527 99-473)
T3 sequence: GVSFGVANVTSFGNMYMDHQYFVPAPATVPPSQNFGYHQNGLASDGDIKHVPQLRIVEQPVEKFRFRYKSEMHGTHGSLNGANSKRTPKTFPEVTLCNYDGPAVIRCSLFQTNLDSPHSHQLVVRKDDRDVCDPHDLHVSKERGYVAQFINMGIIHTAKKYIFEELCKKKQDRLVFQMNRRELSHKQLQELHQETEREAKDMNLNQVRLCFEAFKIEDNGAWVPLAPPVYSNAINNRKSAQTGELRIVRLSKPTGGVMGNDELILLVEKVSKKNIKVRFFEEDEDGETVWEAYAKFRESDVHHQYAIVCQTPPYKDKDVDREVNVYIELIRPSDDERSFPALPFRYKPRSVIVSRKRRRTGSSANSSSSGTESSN

GST-Aq-NF-kB = biological target: T4, GST-Aq-NF-kB (Amphimedon queenslandica, UniProt A9Y5G7 2-389)
T4 sequence: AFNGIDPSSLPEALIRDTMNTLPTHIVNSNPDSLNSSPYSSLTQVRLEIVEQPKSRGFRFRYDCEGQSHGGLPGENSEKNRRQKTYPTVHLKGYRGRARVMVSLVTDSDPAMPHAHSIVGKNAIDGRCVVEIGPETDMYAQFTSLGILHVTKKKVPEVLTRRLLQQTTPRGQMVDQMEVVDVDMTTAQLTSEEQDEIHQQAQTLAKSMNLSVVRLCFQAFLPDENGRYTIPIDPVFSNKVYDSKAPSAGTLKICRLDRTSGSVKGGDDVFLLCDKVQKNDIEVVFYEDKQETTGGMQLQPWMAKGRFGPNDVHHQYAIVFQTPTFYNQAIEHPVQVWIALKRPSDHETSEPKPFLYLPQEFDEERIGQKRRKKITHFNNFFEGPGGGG

[1] = biological target: T5, GST-Nv-NF-kB (Cys allele) (Nematostella vectensis, UniProt E5G601 2-411)
T5 sequence: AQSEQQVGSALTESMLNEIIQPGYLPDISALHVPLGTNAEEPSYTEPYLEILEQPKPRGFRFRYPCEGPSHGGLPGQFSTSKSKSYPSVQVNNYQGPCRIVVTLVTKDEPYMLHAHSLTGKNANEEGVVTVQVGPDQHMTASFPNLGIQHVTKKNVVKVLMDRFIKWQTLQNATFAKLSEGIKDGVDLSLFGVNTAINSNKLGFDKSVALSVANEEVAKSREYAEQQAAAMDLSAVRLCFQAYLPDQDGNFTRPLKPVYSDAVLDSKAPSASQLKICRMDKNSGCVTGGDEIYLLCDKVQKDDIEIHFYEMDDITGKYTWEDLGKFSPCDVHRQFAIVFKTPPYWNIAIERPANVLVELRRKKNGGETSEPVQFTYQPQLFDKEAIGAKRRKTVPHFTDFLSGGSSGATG

[2] = biological target: T6, GST-Nv-NF-kB (Ser allele) (Nematostella vectensis, UniProt A7UNT2 2-411)
T6 sequence: T5 sequence with Q21R, C66S, S207N, E215Q, V217A, E225K, A268E, D399E

Row | Sequence | binding signal (GST-Ap-NF-kB RHD) | binding signal (GST-Co-NF-kB) | binding signal (GST-Dm-Relish) | binding signal (GST-Aq-NF-kB) | binding signal [1] | binding signal [2]
1 | CCGATTAACATCACTCCCCCCCCTGATGTTAATCGGGTCTTGATTCGCTTGACGCTGCTG | 5.73 z-score | 6.72 z-score | 4.43 z-score | 4.65 z-score |  | 
2 | CCGATTAACATCAGGGATTAACATGATGTTAATCGGGTCTTGATTCGCTTGACGCTGCTG | 1.77 z-score |  | 4.89 z-score | 1.83 z-score |  | 
3 | CCGATTAACATCACGGGATCTCCTGATGTTAATCGGGTCTTGATTCGCTTGACGCTGCTG | 2.16 z-score |  | 4.06 z-score | 3.77 z-score |  | 
4 | CCGATTAACATCAAGGAATGCCCTGATGTTAATCGGGTCTTGATTCGCTTGACGCTGCTG | 1.68 z-score |  | 1.35 z-score | 2.68 z-score |  | 
5 | CCGATTAACATCAGCGGAATTCCTGATGTTAATCGGGTCTTGATTCGCTTGACGCTGCTG | 1.33 z-score |  | 2.27 z-score | 1.89 z-score |  | 
6 | CCGATTAACATCAGGGTCTTATATGATGTTAATCGGGTCTTGATTCGCTTGACGCTGCTG |  |  |  | 2.15 z-score | 1.26 z-score | 
7 | CCGATTAACATCACGGGATGTCCTGATGTTAATCGGGTCTTGATTCGCTTGACGCTGCTG | 1.47 z-score |  | 3.42 z-score | 3.06 z-score |  | 
8 | CCGATTAACATCAGGGCATCCCATGATGTTAATCGGGTCTTGATTCGCTTGACGCTGCTG | 1.37 z-score |  | 5.99 z-score | 2.34 z-score |  | 
9 | CCGATTAACATCAGGATTTTACCTGATGTTAATCGGGTCTTGATTCGCTTGACGCTGCTG |  |  | 3.21 z-score | 3.66 z-score | 2.01 z-score | 
10 | CCGATTAACATCATTATGGGAAATGATGTTAATCGGGTCTTGATTCGCTTGACGCTGCTG |  | 2.21 z-score |  | 1.44 z-score | 2.63 z-score | 
11 | CCGATTAACATCAAGGAATTTCCTGATGTTAATCGGGTCTTGATTCGCTTGACGCTGCTG |  |  | 2.04 z-score | 4.35 z-score | 1.75 z-score | 
12 | CCGATTAACATCAAATTGGGAAATGATGTTAATCGGGTCTTGATTCGCTTGACGCTGCTG |  | 1.89 z-score |  | 1.16 z-score | 2.55 z-score | 
13 | CCGATTAACATCACATTGGGAAATGATGTTAATCGGGTCTTGATTCGCTTGACGCTGCTG |  | 2.31 z-score | 1.18 z-score | 1.18 z-score | 2.26 z-score | 
14 | CCGATTAACATCAAGGAAAAACCTGATGTTAATCGGGTCTTGATTCGCTTGACGCTGCTG |  |  | 2.61 z-score | 3.09 z-score | 1.07 z-score | 
15 | CCGATTAACATCAACCATGGGAATGATGTTAATCGGGTCTTGATTCGCTTGACGCTGCTG |  | 1.67 z-score |  | 1.99 z-score | 1.18 z-score | 
16 | CCGATTAACATCAGGGCAGTACCTGATGTTAATCGGGTCTTGATTCGCTTGACGCTGCTG |  |  | 1.84 z-score | 3.03 z-score | 1.21 z-score | 
17 | CCGATTAACATCAATTCCCATGATGATGTTAATCGGGTCTTGATTCGCTTGACGCTGCTG |  | 1.75 z-score |  | 1.67 z-score | 2.46 z-score | 

Row | Sequence | binding signal (GST-Ap-NF-kB RHD) | binding signal (GST-Co-NF-kB) | binding signal (GST-Dm-Relish) | binding signal (GST-Aq-NF-kB) | binding signal [1] | binding signal [2]
18 | CCGATTAACATCAAAATATTCCGTGATGTTAATCGGGTCTTGATTCGCTTGACGCTGCTG |  | 1.07 z-score |  | 1.1 z-score |  | 
19 | CCGATTAACATCAGGAAAAAACCTGATGTTAATCGGGTCTTGATTCGCTTGACGCTGCTG |  |  | 3.66 z-score | 3.37 z-score | 1.77 z-score | 2.77 z-score
20 | CCGATTAACATCAGGAATCTACCTGATGTTAATCGGGTCTTGATTCGCTTGACGCTGCTG |  |  | 2.24 z-score | 3.42 z-score | 1.61 z-score | 
21 | CCGATTAACATCAGGGTTAGTTGTGATGTTAATCGGGTCTTGATTCGCTTGACGCTGCTG |  | 1.11 z-score |  | 1.57 z-score |  | 
22 | CCGATTAACATCAAGGTATTTCCTGATGTTAATCGGGTCTTGATTCGCTTGACGCTGCTG |  |  | 3.08 z-score | 3.84 z-score | 1.66 z-score | 1.29 z-score
23 | CCGATTAACATCACAAATGGGAATGATGTTAATCGGGTCTTGATTCGCTTGACGCTGCTG |  | 1.92 z-score | 1.56 z-score | 2.36 z-score | 1.95 z-score | 
24 | CCGATTAACATCAATTCCCAACATGATGTTAATCGGGTCTTGATTCGCTTGACGCTGCTG |  | 1.84 z-score |  | 1.17 z-score | 2.32 z-score | 
25 | CCGATTAACATCAGGAAAAGTCCTGATGTTAATCGGGTCTTGATTCGCTTGACGCTGCTG |  |  | 2.98 z-score | 3.07 z-score | 1.25 z-score | 
26 | CCGATTAACATCAGAAATGGGAATGATGTTAATCGGGTCTTGATTCGCTTGACGCTGCTG |  | 1.87 z-score |  | 2.5 z-score | 2.45 z-score | 
27 | CCGATTAACATCAGGAAGTTACCTGATGTTAATCGGGTCTTGATTCGCTTGACGCTGCTG |  |  | 2.36 z-score | 2.57 z-score | 1.29 z-score | 1.31 z-score
28 | CCGATTAACATCATTTCCCAAAATGATGTTAATCGGGTCTTGATTCGCTTGACGCTGCTG |  | 1.54 z-score | 1.36 z-score | 1.26 z-score | 2.55 z-score | 
29 | CCGATTAACATCAGACATGGGAATGATGTTAATCGGGTCTTGATTCGCTTGACGCTGCTG |  | 2.4 z-score |  | 1.94 z-score | 1.46 z-score | 
30 | CCGATTAACATCAGAAATTACCATGATGTTAATCGGGTCTTGATTCGCTTGACGCTGCTG |  |  | 2.33 z-score | 1.16 z-score | 1.45 z-score | 
31 | CCGATTAACATCAGGAGTATCCCTGATGTTAATCGGGTCTTGATTCGCTTGACGCTGCTG |  | 1.01 z-score |  | 3.53 z-score |  | 
32 | CCGATTAACATCACCCATGGGAATGATGTTAATCGGGTCTTGATTCGCTTGACGCTGCTG |  | 2.05 z-score | 1.03 z-score | 2.51 z-score | 1.13 z-score | 
33 | CCGATTAACATCAAGAAATTTCCTGATGTTAATCGGGTCTTGATTCGCTTGACGCTGCTG |  |  |  | 2.06 z-score | 1.11 z-score | 
34 | CCGATTAACATCAGGAATATACCTGATGTTAATCGGGTCTTGATTCGCTTGACGCTGCTG |  |  | 1.86 z-score | 1.69 z-score | 1.47 z-score | 
